Our source for the Potency values is PubChem BioAssay AID720506 (National Center for Advancing Translational Sciences (NCATS), 2013).

Structures are written as SMILES. The campaign covered roughly 2,300 compounds. About 95 (4%) were called active. Entries that show only a call come without a potency. Roughly 17% stayed inconclusive and do not appear here. Calls come from the whole dose curve; as a rule, active = well fitted activation curve with a large enough effect; inconclusive = small, poorly fitted or top-dose-only effect; inactive = flat fitted curve, though single readings scatter. Many of the other results were omitted from the sample, so actives are more common in it than they were.
Potency is the fitted concentration of half-maximal effect.

In the test the target is D(3) dopamine receptor (Homo sapiens) (UniProt P35462). In words: qHTS of D3 Dopamine Receptor Agonist: D3 Dopamine Receptor B-arrestin Agonist Confirmatory Assay. Note: nearly all actives have a fitted effect of over 70% in size. As to conditions: DiscoveRx D3 beta-arrestin cells, luminescence, 90 min; series mostly up to 76.9 µM. An excerpt: D3 DARs represent a very important target for the treatment of several neuropsychiatric disorders. Indeed, one of the most promising therapeutic applications for the D3 DAR is in the area of addiction and related disorders. […] These findings have been observed with a number of addictive substances including cocaine, amphetamine, nicotine, and alcohol. […] Increased D3 DAR activity can thus lead to neuroprotective and neurorestorative actions in the CNS. […] This assay is used to confirm the activity of the identified D3 dopamine receptor agonist. Activation is the desired outcome for this assay. NIH Molecular Libraries Probe Production Centers Network [MLPCN] NIH Chemical Genomics Center [NCGC] MLPCN Grant: NS064831 Assay Submitter (PI): David Sibley
D(3) dopamine receptor (Homo sapiens), sequence (P35462 whole entry, looked up): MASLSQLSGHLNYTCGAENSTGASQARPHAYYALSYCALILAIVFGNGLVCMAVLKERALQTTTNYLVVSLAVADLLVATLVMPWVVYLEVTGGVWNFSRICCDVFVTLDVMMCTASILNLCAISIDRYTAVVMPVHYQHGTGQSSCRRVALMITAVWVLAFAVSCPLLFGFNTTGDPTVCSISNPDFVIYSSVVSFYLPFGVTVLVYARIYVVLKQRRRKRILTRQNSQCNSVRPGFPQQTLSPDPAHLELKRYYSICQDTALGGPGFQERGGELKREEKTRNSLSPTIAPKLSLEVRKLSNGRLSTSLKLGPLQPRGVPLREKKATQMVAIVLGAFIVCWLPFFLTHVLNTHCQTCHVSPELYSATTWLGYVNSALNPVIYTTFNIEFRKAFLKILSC
Freshly passaged DiscoveRx D3 cells are plated in 1536 well white, solid bottom plates at a density of 1500 cells/well in 3microl of complete media. After an overnight incubation at 37 degrees C in 5% CO2, cells are loaded with 23nl of test compound from the compound library (as well as dopamine controls) using a 1536 pintool and incubated at 37 degrees C for 90 minutes. Two microliters of DiscoveRx reagent is then added to all cells, and they are incubated for an additional 30 - 60 minutes at room temperature. Following incubation, luminescence is measured on a ViewLux CCD-based luminometer reader using a 20 sec exposure time.
Background: Quantitative high-throughput screening tests each substance at several concentrations.
For the molecule `CC(CCc1ccccc1)NCC(O)c1cccc([N+](=O)[O-])c1` (stereo unspecified), the Potency entry is “inactive”.
As for `O=C(CSC1CC(=O)N(CCc2ccccc2)C1=O)Nc1ccc(Cl)cc1` (stereo unspecified), the Potency result was “inactive”.
With `COc1cccc(OC)c1OCCN1CCN(C(=O)c2ccco2)CC1`, the Potency is 0.631 µM (active).
Regarding `OC(COCc1ccco1)CN1CCN(c2ccccc2)CC1` (stereo unspecified), the Potency result is “inactive”.
As for `COc1cccc(NC(=O)C2CCCN(c3ncnc4c3nc3n4CCCCC3)C2)c1` (stereo unspecified), the entry is “inactive”; as for `O=C(c1ccc2c(c1)OCCO2)C1CCN(S(=O)(=O)c2cccc(F)c2)CC1`, “inactive”; as for `Cc1c(CN2CC[C@@H](N3CCN(c4ccccn4)CC3)[C@H](O)C2)[nH]c2ccc(F)cc12`, 28.2 µM (active).
The result for `CC(C)c1ccc2c(c1)c(SC(C)(C)C)c(CC(C)(C)C(=O)O)n2Cc1ccc(Cl)cc1` reads “inactive”.
The result for `O=C(c1c(F)cccc1F)N1CCN(S(=O)(=O)c2ccc3c(c2)OCCO3)CC1` reads “inactive”; that for `COC(c1ccccc1)c1nnc(CCC(=O)N2CCN(CCOc3ccccc3)CC2)o1` (stereo unspecified), 2.82 µM (active).
In the case of `Cc1c(C(=O)Nc2cccc(-c3nnc4n3CCCCC4)c2)oc2ccccc12`, the Potency result was “inactive”.
The result for `O=C(CCCn1c(=O)[nH]c2cc(Cl)ccc2c1=O)NCCN1CCN(c2ccccc2)CC1` reads “inactive”.
Take `O=c1oc(-c2ccccc2NS(=O)(=O)c2ccc(Cl)cc2)nc2ccccc12`: the Potency entry was “inactive”.
Regarding `CCOC(=O)[C@H]1[C@H]2COc3ccc(C)cc3[C@@H]2N2C(=O)CN(Cc3ccc(F)cc3)C(=O)[C@@]12C`, the Potency result is “inactive”.
Turning to `CCC(=O)Nc1ccc(C(=O)N2CCN(C(=O)c3ccco3)CC2)cc1`, the Potency result was “inactive”.
As to `CC1(C)CC(=O)C=C(c2ccc3ncccc3c2)C1`, the Potency entry was “inactive”.
As for `O=C(NC1CCCCC1)c1ccc2c(=O)n(CC3CCCO3)c(=O)[nH]c2c1` (stereo unspecified), the entry is “inactive”; as for `CCCN(CC(=O)Nc1ccccc1C)C(=O)c1ccc2[nH]c3c(c2c1)CC(C)CC3` (stereo unspecified), “inactive”.
Take `CN1CCN(S(=O)(=O)c2cccc(C(=O)Nc3sccc3C#N)c2)CC1`: the Potency entry was “inactive”.
As to `O=C(CN1CCN(S(=O)(=O)c2cc(Cl)ccc2Cl)CC1)c1ccc(O)c(O)c1`, the Potency was 35.5 µM (active).
Take `O=C(CNCc1cccs1)Nc1cc(S(=O)(=O)N2CCCC2)ccc1Cl`: the Potency was 17.8 µM (active).
`Cc1cc(C)c(/C=C2\C(=O)Nc3ccccc32)[nH]1`: the Potency entry was “inactive”.
For `O=C(CCN1CCN(C/C=C/c2ccccc2)CC1)Nc1ccccc1Cl`, the Potency entry is “inactive”.
As for `CCn1cc(C(=O)N2CCN(Cc3ccc4c(c3)OCO4)CC2)c2cc(OC)c(OC)cc2c1=O`, the entry is “inactive”.
Turning to `CCn1c(=O)cc(OCC(=O)NCCCN2CCN(c3cccc(Cl)c3)CC2)c2ccccc21`, the Potency entry is “inactive”.
Take `O=C(c1c(Cl)cccc1Cl)N1CCN(c2cccc3[nH]ccc23)CC1`: the Potency result is “inactive”.
Regarding `COc1ccc(C2NC(=O)C(=O)/C2=C(\O)c2ccc(Cl)cc2)cc1OC` (stereo unspecified), the Potency entry is “inactive”.
Consider `O=C(C1CC(=O)N(c2ccc(F)cc2)C1)N1CCN(c2ccccc2)CC1` (stereo unspecified), for which the Potency result was “inactive”.
In the case of `Cc1cc(C)n2nc(C(=O)N3CCN(Cc4ccc5c(c4)OCO5)CC3)nc2n1`, the Potency entry was “inactive”.
As for `O=C(Cc1csc(Nc2nc(=S)[nH]c3ccccc23)n1)NCCCN1CCN(c2cccc(Cl)c2)CC1`, the Potency entry is “inactive”.
As for `Cc1cccc(OCC(=O)NCC(=O)N/N=C/c2ccc(N(C)C)cc2)c1`, the Potency result was “inactive”.
